Laboratory results from publication PMC4336329 (PLoS ONE, 2015).
The whole screen tested about 310,000 compounds, of which about 14,000 (4.5%) showed an effect of 50% or more. The effect is printed as a negative number. Only a selection was taken, and strong results are over-represented in it overall. Where a SMILES comes first, the peptide text is derived from it. The star is where a group is joined. Boc = CC(C)(C)OC(=O)*; OtBu = CC(C)(C)O*

molecular target: human ether-à-go-go-related gene (hERG) potassium channel (human, UniProt Q12809); assay: primary screen, population patch clamp on CHO cells stably expressing hERG; higher = less effect of the substance
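Also: peak tail current of the secondary pulse compared with the same well before compound.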

Sequence of human ether-à-go-go-related gene (hERG) potassium channel (Q12809 whole entry, looked up): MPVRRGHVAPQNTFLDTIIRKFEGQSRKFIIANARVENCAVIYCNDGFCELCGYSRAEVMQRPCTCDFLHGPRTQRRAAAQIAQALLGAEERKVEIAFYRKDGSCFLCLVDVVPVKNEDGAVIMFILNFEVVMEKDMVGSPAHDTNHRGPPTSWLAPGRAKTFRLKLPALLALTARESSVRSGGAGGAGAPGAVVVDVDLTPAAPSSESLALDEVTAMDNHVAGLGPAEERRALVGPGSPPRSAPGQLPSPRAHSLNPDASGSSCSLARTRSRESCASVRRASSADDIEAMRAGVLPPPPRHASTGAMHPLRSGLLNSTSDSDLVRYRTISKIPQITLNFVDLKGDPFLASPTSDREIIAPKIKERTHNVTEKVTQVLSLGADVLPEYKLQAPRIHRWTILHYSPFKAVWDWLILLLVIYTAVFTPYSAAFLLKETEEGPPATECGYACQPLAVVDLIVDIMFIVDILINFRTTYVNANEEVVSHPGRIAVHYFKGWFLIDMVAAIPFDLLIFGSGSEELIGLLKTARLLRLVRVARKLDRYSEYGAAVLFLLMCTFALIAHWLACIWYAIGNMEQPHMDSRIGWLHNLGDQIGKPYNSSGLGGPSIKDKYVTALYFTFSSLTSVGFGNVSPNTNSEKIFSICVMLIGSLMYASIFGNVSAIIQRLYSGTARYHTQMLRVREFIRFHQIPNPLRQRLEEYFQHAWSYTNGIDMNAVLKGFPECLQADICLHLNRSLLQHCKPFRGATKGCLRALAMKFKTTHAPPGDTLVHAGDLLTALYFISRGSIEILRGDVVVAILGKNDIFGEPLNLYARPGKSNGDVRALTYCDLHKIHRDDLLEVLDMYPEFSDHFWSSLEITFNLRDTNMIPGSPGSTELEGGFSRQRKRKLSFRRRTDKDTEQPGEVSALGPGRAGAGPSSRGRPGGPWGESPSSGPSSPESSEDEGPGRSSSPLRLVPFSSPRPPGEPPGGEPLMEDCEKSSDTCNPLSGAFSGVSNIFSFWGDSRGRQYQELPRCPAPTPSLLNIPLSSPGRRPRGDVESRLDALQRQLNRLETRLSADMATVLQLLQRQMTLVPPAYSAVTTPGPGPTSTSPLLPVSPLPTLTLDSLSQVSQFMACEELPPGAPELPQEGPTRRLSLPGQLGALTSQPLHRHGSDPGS

Going from `CCCCOc1nc2ccccc2c(=O)n1-c1ccccc1` to `c1ccc(Cc2nc3ccccc3[nH]2)cc1`, the “hERG current change (%, negative = inhibition) at 10uM” value rises from -11.6% to -6.39%.

Compared with `Cc1cc(C)n2nc(C(=O)OC(C)C(=O)c3ccccc3)nc2n1` (stereo not shown), `COC(=O)CSc1nc2nc(C)cc(C)n2n1` is lower in “hERG current change (%, negative = inhibition) at 10uM” value: 17.9% for the first, 4.29% for the second.

First: O=C(Cn1[nH]c(=O)c2ccccc2c1=O)NC1CCN(Cc2ccccc2)CC1
Second: Fc1ccccc1N1CCN(C2CCN(Cc3c[nH]c4ccccc34)CC2)CC1
The “hERG current change (%, negative = inhibition) at 10uM” value of the first is higher: 0.791% for the first, -54.5% for the second.

First: COc1ccc2c(c1OC)C(=O)N(C(C)C(=O)O)C2=O (stereo not shown)
Second: COc1cc(C(NC=O)C(=O)Nc2c(C)cccc2C)ccc1O (stereo not shown)
The “hERG current change (%, negative = inhibition) at 10uM” value of the first is lower: 10.1% for the first, 15.1% for the second.

First: CC(=O)Nc1ccc(NC(=O)CSc2nnc3ccc(-c4cccnc4)nn23)cc1
Second: Cc1ccc(NC(=O)CSc2nnc3ccc(-c4cccnc4)nn23)cc1
The “hERG current change (%, negative = inhibition) at 10uM” value of the first is higher: 19.8% for the first, -49.3% for the second.

Compared with `O=C(CSc1nnc2ccc(-c3cccnc3)nn12)Nc1ccccc1`, `O=C(NCCc1nnc2ccc(NCc3ccc(F)cc3)nn12)c1ccccc1` is higher in “hERG current change (%, negative = inhibition) at 10uM” value: -50.6% for the first, -29% for the second.

First: CC(c1nnc(SCC(=O)NC(=O)NCc2ccco2)n1-c1ccc(Cl)cc1)N(C)C (stereo not shown)
Second: O=C(CN(Cc1ccco1)C(=O)c1ccccc1F)Nc1ccccc1C(F)(F)F
The “hERG current change (%, negative = inhibition) at 10uM” value of the first is lower: -8.66% for the first, 2.3% for the second.

First: CC(C)COc1ccc(C/C(N)=N/n2cnnc2)cc1
Second: COc1ccc(NC(=S)N(Cc2ccc(C)cc2)Cc2ccccn2)cc1
The “hERG current change (%, negative = inhibition) at 10uM” value of the first is higher: 30.4% for the first, -50.5% for the second.

Going from `CS(=O)(=O)N1CCN(c2ccnc3cc(Cl)ccc23)CC1` to `CCS(=O)(=O)N1CCN(c2ccnc3cc(Cl)ccc23)CC1`, the “hERG current change (%, negative = inhibition) at 10uM” value rises from -78.6% to -73.2%.

Going from `Cl.ClCCN1CCN(c2ccnc3cc(Cl)ccc23)CC1` to `CC(C)S(=O)(=O)N1CCN(c2ccnc3cc(Cl)ccc23)CC1`, the “hERG current change (%, negative = inhibition) at 10uM” value falls from -20.8% to -71.6%.

First: Cc1ccc(Cl)cc1N1CCN(S(C)(=O)=O)CC1
Second: CN(C)S(=O)(=O)N1CCN(c2cc(Cl)ccc2Cl)CC1
The “hERG current change (%, negative = inhibition) at 10uM” value of the first is higher: -5.31% for the first, -8.38% for the second.

First: CN(C)S(=O)(=O)N1CCN(c2ccnc3cc(Cl)ccc23)CC1
Second: Clc1ccccc1CN1CCN(c2cccc3[nH]ccc23)CC1
The “hERG current change (%, negative = inhibition) at 10uM” value of the first is lower: -76.2% for the first, 3.09% for the second.

First: Cc1cc(C)c[n+](-c2[nH]c(=O)sc2/C=N/N=C(\N)[S-])c1
Second: Cc1cccc(C)c1NC(=O)c1ccc(-n2cnnn2)cc1
The “hERG current change (%, negative = inhibition) at 10uM” value of the first is higher: 22% for the first, -44.2% for the second.

First: COCCn1c(SCC(=O)NC2CCCC2)nc2cccnc21
Second: CC(Oc1ccc(Br)cc1Br)C(=O)NC1CCCC1 (stereo not shown)
The “hERG current change (%, negative = inhibition) at 10uM” value of the first is higher: 17.1% for the first, 16.2% for the second.

First: COc1ccccc1-n1cnnc1SCC(=O)c1ccc[nH]1
Second: COc1ccccc1N1CCN(C(=O)CCc2c[nH]c3ccccc23)CC1
The “hERG current change (%, negative = inhibition) at 10uM” value of the first is lower: -0.89% for the first, 3.69% for the second.

First: Cc1ccccc1NC(=S)N(CCN1CCOCC1)Cc1ccccc1F
Second: CCc1ccccc1NC(=S)N(CCCN1CCOCC1)Cc1ccccn1
The “hERG current change (%, negative = inhibition) at 10uM” value of the first is higher: 30.1% for the first, -25.8% for the second.

Going from `Cl.Clc1ccc(CNCCC2=CCCCC2)cc1` to `CCOc1ccc(Nc2nc3c(c(=O)[nH]2)CCCC3)cc1`, the “hERG current change (%, negative = inhibition) at 10uM” value rises from -40% to -3.98%.

Going from `COc1ccc(N(CC(=O)N2CCc3ccccc3C2)S(=O)(=O)c2ccccc2)cc1` to `O=C(CN1CCc2ccccc2C1)Nc1ccccc1N1CCCCCC1.O=C(O)C(=O)O`, the “hERG current change (%, negative = inhibition) at 10uM” value rises from -32.1% to -5.79%.

First: N#Cc1nc(COc2ccccc2Cl)oc1NCc1ccc(F)cc1
Second: Cc1ccc(CNc2oc(COc3ccccc3Cl)nc2C#N)cc1
The “hERG current change (%, negative = inhibition) at 10uM” value of the first is lower: 0.159% for the first, 13.2% for the second.

First: CN(C)CCNc1oc(COc2cccc(Cl)c2)nc1C#N
Second: N#Cc1nc(COc2cccc(Cl)c2)oc1NCc1ccco1
The “hERG current change (%, negative = inhibition) at 10uM” value of the first is higher: -16.1% for the first, -16.8% for the second.

Compared with `N#Cc1nc(COc2cccc(Cl)c2)oc1NCc1ccncc1`, `N#Cc1nc(COc2ccccc2Cl)oc1NCc1cccnc1` is higher in “hERG current change (%, negative = inhibition) at 10uM” value: -73.7% for the first, -51.2% for the second.

Going from `FC(F)(F)c1ccc(C2[C@H]3CN(CC4CCCCC4)[C@H](c4ccccc4)C34CC2(c2cccnc2)C4)cc1` (stereo partly shown) to `S=C(Nc1ccc(Oc2ccccc2)cc1)N(CCCN1CCOCC1)Cc1ccccn1`, the “hERG current change (%, negative = inhibition) at 10uM” value falls from 0.391% to -70%.

Compared with `CN1CCN(C(=O)c2c(O)c3cccc4c3n(c2=O)CCC4)CC1.Cl`, `CCc1nn(C(C)C(=O)NCCN2CCCCCC2)c(=O)c2cc3occc3n12` (stereo not shown) is lower in “hERG current change (%, negative = inhibition) at 10uM” value: 6.48% for the first, 6.27% for the second.

Going from `COC(=O)c1ccc(/C=C2/SC(=S)N(CCCC(=O)Nc3ccccn3)C2=O)cc1` to `COc1ccc(/C=C/C(=O)NC(=S)N2CCN(c3ccccn3)CC2)cc1`, the “hERG current change (%, negative = inhibition) at 10uM” value falls from 15.4% to -6.85%.

Compared with `CC(NC(=O)C(CC(=O)OC(C)(C)C)NC(=O)OC(C)(C)C)C(N)=O` (stereo not shown) (Boc-Asp(OtBu)-Ala-NH2; configuration not given here), `CCOC(=O)C(C)Oc1c(Br)cc(C2NC(=O)NC(C)=C2C(C)=O)cc1OCC` (stereo not shown) is higher in “hERG current change (%, negative = inhibition) at 10uM” value: -5.99% for the first, 3.1% for the second.

Compared with `Cc1sc2ncn(CC(=O)NCCCC(=O)N3CCN(c4ncccn4)CC3)c(=O)c2c1C`, `CCc1nn(C(C)C(=O)NCCN2CCN(c3cccc(C)c3C)CC2)c(=O)c2cc3occc3n12` (stereo not shown) is lower in “hERG current change (%, negative = inhibition) at 10uM” value: 7.64% for the first, -65.3% for the second.

First: N#C/C(=C\c1ccco1)Sc1nc2ccccc2s1
Second: Cn1ccc(-c2ccccc2)c(C#N)c1=O
The “hERG current change (%, negative = inhibition) at 10uM” value of the first is lower: 0.525% for the first, 3.34% for the second.

Compared with `Cn1c(=O)c2c(n(Cc3ccccc3)c1=O)NC(=O)C2CC(=O)O` (stereo not shown), `COc1cccc(C(=O)NCCC(=O)NCc2cc(=O)n(C)c(=O)n2C)c1` is higher in “hERG current change (%, negative = inhibition) at 10uM” value: 12.6% for the first, 13.9% for the second.

Going from `CC(C)Cn1c(O)c2ccc(C(=O)N=NC(=O)c3cccnc3)cc2c1O` to `COc1cc(C(C(=O)Nc2c(C)cccc2C)N(C)C(=O)c2ccc(-n3cnnn3)cc2)ccc1O` (stereo not shown), the “hERG current change (%, negative = inhibition) at 10uM” value falls from 17% to -67.7%.

Going from `COc1cccc(NC(=S)N(Cc2ccc(C)cc2)Cc2ccccn2)c1` to `COc1ccccc1NC(=S)N(Cc1ccc(C)cc1)Cc1ccccn1`, the “hERG current change (%, negative = inhibition) at 10uM” value falls from -30.2% to -39.1%.

Going from `COc1ccc(NC(=S)N(CCCN2CCOCC2)Cc2ccccn2)cc1` to `Cc1ccc(NC(=S)N(CCCN2CCOCC2)Cc2ccccn2)cc1`, the “hERG current change (%, negative = inhibition) at 10uM” value falls from -14.4% to -22.8%.

Going from `Cc1cccc(NC(=S)N(CCCN2CCOCC2)Cc2ccccn2)c1` to `CCc1ccc(NC(=S)N(CCCN2CCOCC2)Cc2ccccn2)cc1`, the “hERG current change (%, negative = inhibition) at 10uM” value falls from -22.3% to -56.3%.

First: N#Cc1ccccc1OCC(=O)NCCNC(=O)COc1ccccc1C#N
Second: Cc1ccc(S(=O)(=O)N(C)C)cc1NC(=S)NCCc1ccccn1
The “hERG current change (%, negative = inhibition) at 10uM” value of the first is lower: -10.1% for the first, 24.2% for the second.

Compared with `CS(=O)(=O)CCC(C(=O)OCc1ccc(Br)cc1)N1C(=O)c2ccccc2C1=O` (stereo not shown), `O=C(NS(=O)(=O)Nc1ccc(Cl)cc1)c1c[nH]c2ccccc12` is higher in “hERG current change (%, negative = inhibition) at 10uM” value: -0.0845% for the first, 23.2% for the second.

Going from `COC(=O)c1cc(C(=O)NNC(=O)c2ccc3c(c2)OCO3)cc([N+](=O)[O-])c1` to `Cc1ccc(C(=O)COc2cc(O)c3c(=O)cc(-c4ccccc4)oc3c2)cc1`, the “hERG current change (%, negative = inhibition) at 10uM” value rises from -7.98% to 24.6%.

Compared with `CNC(=S)N/N=C/c1cn(Cc2ccc(F)cc2)c2ccccc12`, `Fc1ccc(N2CCN(Cc3c[nH]c4ccccc34)CC2)cc1` is lower in “hERG current change (%, negative = inhibition) at 10uM” value: -4.59% for the first, -68.3% for the second.

First: Cc1cc(C)c(S(=O)(=O)N2CCN(C(=O)C3CCCO3)CC2)c(C)c1 (stereo not shown)
Second: Cc1c(Cl)c([N+](=O)[O-])nn1CC(=O)N1CCN(C23CC4CC(CC(C4)C2)C3)CC1
The “hERG current change (%, negative = inhibition) at 10uM” value of the first is lower: -17.1% for the first, 19.9% for the second.

Going from `CCc1nn(C(C)C(=O)Nc2cccc(C)c2C)c(=O)c2cc3occc3n12` (stereo not shown) to `Cc1cc(=O)oc2cc(OCC(=O)NCCCN3CCCC3=O)ccc12`, the “hERG current change (%, negative = inhibition) at 10uM” value rises from -0.753% to 29.5%.

Going from `O=C(c1cnn2c(C(F)(F)F)cc(-c3cccs3)nc12)N1CCOCC1` to `O=C(Nc1cccc(-n2cnnn2)c1)c1ccc(C(F)(F)F)cc1`, the “hERG current change (%, negative = inhibition) at 10uM” value falls from -5.7% to -15.3%.

Compared with `Oc1ccc(-c2[nH]ncc2-c2cccc3cccnc23)c(O)c1`, `O=[N+]([O-])c1cccc(CN2CCN(c3cccc4[nH]ccc34)CC2)c1` is lower in “hERG current change (%, negative = inhibition) at 10uM” value: 32.1% for the first, -7.67% for the second.

Going from `Cc1ccc(CN2CCN(c3cccc4[nH]ccc34)CC2)cc1` to `COc1ccccc1N1CCN(Cc2c[nH]c3ccccc23)CC1`, the “hERG current change (%, negative = inhibition) at 10uM” value rises from -60.4% to -55.8%.

Compared with `c1cnc(N2CCN(Cc3c[nH]c4ccccc34)CC2)nc1`, `c1ccc2c(CN3CCOCC3)c[nH]c2c1` is higher in “hERG current change (%, negative = inhibition) at 10uM” value: -36% for the first, 15.1% for the second.

Compared with `O.c1ccc2c(CN3CCN(C4CCCCC4)CC3)c[nH]c2c1`, `c1ccc2c(CN3CCCCCCC3)c[nH]c2c1` is lower in “hERG current change (%, negative = inhibition) at 10uM” value: -18.2% for the first, -22.4% for the second.

First: COc1ccccc1N1CCN(Cc2ccc(OC)c3ccccc23)CC1
Second: N#CC(C#N)=NNc1ccc(S(=O)(=O)N2CCCC2)cc1
The “hERG current change (%, negative = inhibition) at 10uM” value of the first is higher: -5.46% for the first, -17.8% for the second.
